Experimental findings from PubChem BioAssay (NCI) are described below.

Some test systems named below: T-47D breast; BT-549 breast; MDA-MB-435 melanoma; SW-620 colon; MCF7 breast; HCT-116 colon; HCC-2998 colon; KM12 colon.
Test in all cases: NCI-60 one-dose screen, 48 h (100 = growth as untreated, 0 = no growth, -100 = all killed)
Holding throughout (conditions): 10 µM unless noted

This is part of a sample that, as a whole, favours compounds with a hit. Of some 83,000 tested, about 20% had one in any assay.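 Activity criterion: percent growth below 10, measured after cells in 96-well plates were exposed to a single compound concentration for 48 hours.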 Values without a mark were called inactive. Calls of active or inactive are those of the source.

With `O=C(COc1cccc(/C=C2\Oc3ccc4ccccc4c3C2=O)c1)c1ccc([N+](=O)[O-])cc1`, the growth is 64% with T-47D breast; -81.9% (active) in the assay with BT-549 breast; 90.8% in the assay with MDA-MB-435 melanoma; 80% in the assay with SW-620 colon; 49.3% in the assay on MCF7 breast; 58.5% in the assay with HCT-116 colon. Besides, the values for the growth in the assay with HCC-2998 colon and in the assay on KM12 colon were 108% and 88.3%, respectively.

Turning to `Cc1ccc(-c2c3c(N)nc(-c4ccncc4)nc3nc3c2c(C)nn3-c2ccccc2)cc1`, the growth in the assay on T-47D breast is 35.6%; in the assay on BT-549 breast, 59.4%; in the assay on MDA-MB-435 melanoma, 31.4%; in the assay with SW-620 colon it was 39.5%; with MCF7 breast it was 1.86% (active); in the assay on HCT-116 colon it was 12.7%. The growth with HCC-2998 colon was 99.8%; in the assay with KM12 colon it was 74.7%.

As to `O=C(COc1ccc(/C=C2\Oc3ccc4ccccc4c3C2=O)cc1)c1ccc([N+](=O)[O-])cc1`, the growth in the assay on T-47D breast was 73.1%; in the assay on BT-549 breast, 9.91% (active); in the assay on MDA-MB-435 melanoma, 104%; with SW-620 colon, 98.5%; in the assay on MCF7 breast, 15.6%; with HCT-116 colon, 74.1%. Also, the growth is 95.5% in the assay on HCC-2998 colon and 93.5% with KM12 colon.

For the molecule `O=C(c1ccc(N2CCOCC2)cc1[N+](=O)[O-])N1CCOCC1`, the growth was 102% in the assay on T-47D breast; 104% in the assay with BT-549 breast; -32.2% (active) with MDA-MB-435 melanoma; 93.1% in the assay with SW-620 colon; 127% in the assay on MCF7 breast; 107% in the assay with HCT-116 colon. For the same molecule, the growth in the assay with HCC-2998 colon is 108%; in the assay on KM12 colon, 121%.

`Cc1c2oc3c(C)ccc(C(=O)OC(C)C4NC(=O)C(C(C)C)N(C)C(=O)CN(C)C(=O)C5CCCN5C(=O)C(C(C)C)NC4=O)c3nc-2c(C(=O)OC(C)C2NC(=O)C(C(C)C)N(C)C(=O)CN(C)C(=O)C3CCCN3C(=O)C(C(C)C)NC2=O)c(N)c1=O` (stereo not drawn): the growth with T-47D breast was 5.74% (active); with BT-549 breast it was -38.1% (active); in the assay with MDA-MB-435 melanoma, -71.1% (active); in the assay with SW-620 colon it was 3.76% (active); with MCF7 breast it was 5.55% (active); with HCT-116 colon, 7.39% (active). The growth in the assay with HCC-2998 colon is -34.4% (active); with KM12 colon it was 0.674% (active).

In the case of `O=C1Nc2ccc(C(=O)O)c(O)c2C1=O`, the growth was 106% with T-47D breast; 106% in the assay on BT-549 breast; 106% in the assay with MDA-MB-435 melanoma; 104% with SW-620 colon; 104% in the assay with MCF7 breast; 108% in the assay on HCT-116 colon. For the same molecule, the growth was 117% with HCC-2998 colon and 106% with KM12 colon.

Consider `CC[n+]1c(/C=C/c2ccc(N3CCCC3)cc2)cccc1/C=C/c1ccc(N2CCCC2)cc1`, for which the growth is -61% (active) with T-47D breast; -89.7% (active) in the assay with BT-549 breast; -70.7% (active) in the assay with MDA-MB-435 melanoma; -88.1% (active) with SW-620 colon; -85.5% (active) in the assay on MCF7 breast; -54.7% (active) in the assay on HCT-116 colon. For the same molecule, the values for the growth in the assay on HCC-2998 colon and with KM12 colon were -82.5% (active) and -81.5% (active), respectively.

Turning to `C#C[C@]1(O)CCC2C3CCc4cc(O)ccc4C3CC[C@@]21C` (stereo partly drawn), the growth was 50.3% in the assay on T-47D breast; 36.8% in the assay on BT-549 breast; -5.44% (active) in the assay on MDA-MB-435 melanoma; 21.2% in the assay with SW-620 colon; 34.1% in the assay with MCF7 breast; 19% in the assay on HCT-116 colon. Besides, the growth is 61% in the assay on HCC-2998 colon and 21.9% in the assay with KM12 colon.

Take `COc1cc(/C=C/C(=O)C(C(=O)/C=C/c2ccc(OC(=O)CCNc3nnc(C)s3)c(OC)c2)C(=O)CCNc2nnc(C)s2)ccc1OC(=O)CCNc1nnc(C)s1`: the growth in the assay with T-47D breast was 41.4%; with BT-549 breast, -44% (active); in the assay with MDA-MB-435 melanoma, -27.5% (active); in the assay with SW-620 colon it was -19.5% (active); with MCF7 breast, 8.2% (active); in the assay on HCT-116 colon, -31.6% (active). Also, the growth was -46.7% (active) in the assay on HCC-2998 colon and -39.2% (active) in the assay with KM12 colon.

For the molecule `BrC1CC(Br)c2c1c1c(c3c2C(Br)CC3Br)C(Br)CC1Br` (stereo not drawn), the growth is 91.8% with T-47D breast; 125% in the assay on BT-549 breast; 103% in the assay on MDA-MB-435 melanoma; 83% in the assay on SW-620 colon; 49.6% in the assay with MCF7 breast; 80.9% with HCT-116 colon. Besides, the growth with HCC-2998 colon is 87.5%; with KM12 colon, 129%.

Turning to `CC(=O)OC1Oc2cc(C)c(C)cc2-c2oc(=O)c(-c3ccccc3)cc21` (stereo not drawn), the growth was 43.8% in the assay with T-47D breast; 24.9% with BT-549 breast; -19.6% (active) in the assay with MDA-MB-435 melanoma; 16.3% with SW-620 colon; 10.9% with MCF7 breast; 14% in the assay with HCT-116 colon. The growth in the assay with HCC-2998 colon is 41.4%; in the assay with KM12 colon it was 7.26% (active).

On to `CCN1CCN(c2nc(NNC(=O)Cc3ccccc3)nc(N3CCN(C(c4ccccc4)c4ccccc4)CC3)n2)CC1`, for which the growth in the assay on T-47D breast is 29.9%; with BT-549 breast, 88.1%; in the assay with MDA-MB-435 melanoma it was -33.7% (active); with SW-620 colon it was 16.5%; in the assay with MCF7 breast, 33.9%; in the assay with HCT-116 colon, 28.3%. The growth in the assay with HCC-2998 colon is 38.5%; with KM12 colon it was 59%.

As for `CCOC(=O)Nc1cc(-c2ccc(C)c(NS(C)(=O)=O)c2)nn2c(C)nnc12`, the growth in the assay with T-47D breast is 23.3%; in the assay with BT-549 breast, 49.5%; with MDA-MB-435 melanoma it was 9.2% (active); in the assay on SW-620 colon it was 30.2%; with MCF7 breast, 13%; in the assay with HCT-116 colon, 15.6%. The growth is -58% (active) in the assay on HCC-2998 colon and 12.2% in the assay on KM12 colon.

Consider `Cc1ccc(S(=O)(=O)NCCN2c3nc4ccccc4cc3Sc3cc4ccccc4nc32)cc1`, for which the growth was 62.5% in the assay on T-47D breast; 46.2% in the assay with BT-549 breast; 105% in the assay on MDA-MB-435 melanoma; 87.7% with SW-620 colon; 69% in the assay with MCF7 breast; 70.5% in the assay on HCT-116 colon. Moreover, the growth in the assay on HCC-2998 colon is 86.3%; with KM12 colon it was 165%.

`COc1ccc2c(c1)[n+](=O)c(/C=C/C(=O)c1cc(OC)c(OC)c(OC)c1)c(C)n2[O-]`: the growth with T-47D breast is 28.3%; in the assay with BT-549 breast, 73.3%; with MDA-MB-435 melanoma it was 34.6%; in the assay with SW-620 colon, 21.7%; in the assay with MCF7 breast it was 18.1%; in the assay with HCT-116 colon, 17.9%. The growth was 112% with HCC-2998 colon and 80.9% with KM12 colon.

With `O=C(COc1cccc(/C=C2\Oc3ccc4ccccc4c3C2=O)c1)c1ccc(Cl)cc1`, the growth in the assay with T-47D breast is 62.6%; in the assay with BT-549 breast it was 3.5% (active); in the assay with MDA-MB-435 melanoma, 96.1%; in the assay with SW-620 colon, 36%; in the assay with MCF7 breast, 63.9%; with HCT-116 colon, 41.7%. Besides, the results for the growth with HCC-2998 colon and in the assay with KM12 colon were 87.5% and 96.5%, respectively.
